We go through 15 compounds from PubChem BioAssay (NCI).

The panel holds about 83,000 compounds, 20% with a hit somewhere; the sample as a whole holds those more often.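 Note: values are percent growth. 100 is the growth of untreated cells, values between 100 and 0 indicate rising inhibition; between -100 and 0 indicates cell death.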 Unmarked numbers belong to inactive results. Activity calls are given as the source filed them. The calls were made as follows: active = growth percent below 10; inactive = the rest.

Some test systems named below: SR leukemia; RPMI-8226 leukemia; OVCAR-8 ovarian; OVCAR-5 ovarian; IGROV1 ovarian; OVCAR-3 ovarian; HS 578T breast; NCI/ADR-RES ovarian; OVCAR-4 ovarian; SK-OV-3 ovarian.
Assay in all cases: NCI-60 one-dose screen, 48 h (100 = growth as untreated, 0 = no growth, -100 = all killed)
Holding throughout (conditions): 10 µM unless noted

For the compound `FCc1nc2nc(Cl)c(Cl)nc2[nH]1`, the growth is 95.9% with SR leukemia; 97% in the assay with RPMI-8226 leukemia; 102% in the assay on OVCAR-8 ovarian; 93.3% in the assay on OVCAR-5 ovarian; 108% in the assay with IGROV1 ovarian; 108% with OVCAR-3 ovarian. The growth was 101% in the assay on HS 578T breast and 107% in the assay with NCI/ADR-RES ovarian.

On to `Cn1c(COC(=O)NCCN2CCOCC2)nc2c(N3CCOCC3)nc(-c3ccccc3)nc21`, for which the growth in the assay with SR leukemia was -5.83% (active); in the assay with RPMI-8226 leukemia, -26.2% (active); with OVCAR-8 ovarian, 7.67% (active); in the assay on OVCAR-4 ovarian it was -61.1% (active); in the assay with SK-OV-3 ovarian it was 77.7%; in the assay with IGROV1 ovarian it was -93.3% (active). Further, the growth in the assay on OVCAR-3 ovarian was -86.5% (active); with HS 578T breast it was -35% (active); in the assay with NCI/ADR-RES ovarian, -12.7% (active).

Consider `Fc1ccccc1CSc1ncnc2nc[nH]c12`, for which the growth with SR leukemia was 105%; in the assay with RPMI-8226 leukemia, 95.1%; in the assay on OVCAR-8 ovarian, 80.5%; in the assay on OVCAR-5 ovarian it was 110%; in the assay on OVCAR-4 ovarian, 113%; with OVCAR-3 ovarian, 118%. For the same compound, the results for the growth in the assay on HS 578T breast and with NCI/ADR-RES ovarian were 111% and 114%, respectively.

For `COc1ccc(/C=C/C(=O)c2ccc(OC)c(OC)c2)cc1O`, the growth is 18.6% with SR leukemia; 65.2% in the assay with RPMI-8226 leukemia; 28.5% in the assay on OVCAR-8 ovarian; 97.5% in the assay with OVCAR-5 ovarian; 18.8% in the assay with OVCAR-3 ovarian; 92.6% in the assay on HS 578T breast. Further, the growth with NCI/ADR-RES ovarian is 5.7% (active).

For `c1cnc2nc3c(cc2c1)oc1ccccc13`, the growth in the assay on SR leukemia is 80.7%; in the assay with RPMI-8226 leukemia it was 94.1%; in the assay on OVCAR-8 ovarian, 100%; in the assay on OVCAR-5 ovarian, 105%; in the assay on OVCAR-4 ovarian it was 103%; in the assay with IGROV1 ovarian, 97.2%. In addition, the figures for the growth in the assay on OVCAR-3 ovarian, in the assay on HS 578T breast and in the assay on NCI/ADR-RES ovarian were 115%, 102% and 100%, respectively.

Consider `COc1ccc(Cl)cc1NC(=O)c1c(NC(=O)C(F)(F)C(F)(F)F)sc2c1CCCCC2`, for which the growth in the assay with SR leukemia is 4.32% (active); in the assay on RPMI-8226 leukemia, -31.9% (active); in the assay with OVCAR-8 ovarian, 10.5%; with OVCAR-4 ovarian it was 7.67% (active); in the assay on SK-OV-3 ovarian, -19.6% (active); with IGROV1 ovarian, 20.3%. The growth is 6.24% (active) in the assay on OVCAR-3 ovarian, -3.45% (active) in the assay with HS 578T breast and 3.81% (active) in the assay with NCI/ADR-RES ovarian.

With `Nc1ncc(C#Cc2cncc(NC(=O)c3cccc(C(F)(F)F)c3)c2)c2cccnc12`, the growth in the assay on SR leukemia is 37.7%; in the assay with RPMI-8226 leukemia it was 60.7%; with OVCAR-8 ovarian it was 47.5%; with OVCAR-4 ovarian, 25.6%; in the assay with SK-OV-3 ovarian, 67.3%; with IGROV1 ovarian, 40.4%. Also, the results for the growth with OVCAR-3 ovarian, with HS 578T breast and with NCI/ADR-RES ovarian were 84.6%, 27% and 66.1%, respectively.

For `CC(=O)OC1CCC2(C)C(CCC3C4CC=C(C(C)=O)C4(C)OC(=O)CC32)C1` (stereo not given), the growth in the assay on SR leukemia is -48.4% (active); in the assay with RPMI-8226 leukemia it was -31.7% (active); with OVCAR-8 ovarian, -20.4% (active); in the assay on OVCAR-5 ovarian, 75.1%; in the assay with IGROV1 ovarian, 61.5%; in the assay with OVCAR-3 ovarian, -36.2% (active). The growth is 75.1% in the assay with HS 578T breast and 37.5% with NCI/ADR-RES ovarian.

Take `CCCCCCc1nc2nc(Cl)c(Cl)nc2[nH]1`: the growth in the assay with SR leukemia is 62.9%; in the assay on RPMI-8226 leukemia, 28.2%; in the assay with OVCAR-8 ovarian it was 71.9%; in the assay with OVCAR-5 ovarian, 97.4%; in the assay with SK-OV-3 ovarian it was 92%; in the assay with IGROV1 ovarian, 57.7%. For the same compound, the growth with OVCAR-3 ovarian is 40.2%; in the assay on HS 578T breast, 76.4%; in the assay with NCI/ADR-RES ovarian, 66.7%.

As for `CCCCCCCCOc1ccc(/C=N/Nc2cc(C)nc3ccc(Cl)cc23)cc1`, the growth was -23.3% (active) with SR leukemia; -3.13% (active) in the assay on RPMI-8226 leukemia; -34.3% (active) in the assay on OVCAR-8 ovarian; -69.7% (active) in the assay on OVCAR-4 ovarian; 90.3% in the assay on SK-OV-3 ovarian; -84.6% (active) with IGROV1 ovarian. For the same compound, the growth was -93.1% (active) in the assay on OVCAR-3 ovarian, 46.9% with HS 578T breast and -22% (active) in the assay with NCI/ADR-RES ovarian.

Turning to `COc1cc(NCCCN(CC(C)C)CC(C)C)c2ncccc2c1`, the growth was 84.9% in the assay with SR leukemia; 78% in the assay on RPMI-8226 leukemia; 94.5% in the assay with OVCAR-8 ovarian; 17.2% in the assay with OVCAR-4 ovarian; 90.1% in the assay on SK-OV-3 ovarian; 80.3% in the assay on IGROV1 ovarian. Moreover, the growth in the assay on OVCAR-3 ovarian was 69.5%; in the assay on HS 578T breast, 92.3%; in the assay on NCI/ADR-RES ovarian, 79.8%.

Consider `CC1NC(=S)NC(=O)/C1=C/c1cc(=O)oc2c1ccc1ccccc12` (stereo not given), for which the growth in the assay on SR leukemia was 94%; with RPMI-8226 leukemia it was 102%; with OVCAR-8 ovarian, 87.5%; in the assay with OVCAR-4 ovarian it was 95.7%; in the assay with SK-OV-3 ovarian, 94.4%; with IGROV1 ovarian it was 91.9%. Further, the growth in the assay with OVCAR-3 ovarian is 100%; with HS 578T breast, 94.4%; in the assay with NCI/ADR-RES ovarian it was 92.7%.

On to `CC(c1ccccc1)n1ccnc1CO` (stereo not given), for which the growth with SR leukemia is 104%; with RPMI-8226 leukemia it was 95.6%; in the assay on OVCAR-8 ovarian, 112%; with OVCAR-5 ovarian it was 104%; in the assay with SK-OV-3 ovarian it was 96.8%; in the assay with IGROV1 ovarian, 94.2%. Besides, the growth with OVCAR-3 ovarian was 115%; in the assay with HS 578T breast, 92.1%; in the assay with NCI/ADR-RES ovarian, 99.8%.

In the case of `CCN(CC)CCOC(COc1cc(C)cc(C)c1)COc1cc(C)cc(C)c1`, the growth was -20.8% (active) in the assay with SR leukemia; 0.427% (active) in the assay on RPMI-8226 leukemia; 58.6% in the assay on OVCAR-8 ovarian; 55.6% in the assay on OVCAR-5 ovarian; 50.9% in the assay with OVCAR-4 ovarian; 12.6% in the assay with IGROV1 ovarian. Moreover, the figures for the growth with OVCAR-3 ovarian, with HS 578T breast and with NCI/ADR-RES ovarian were 58.4%, 61.6% and 41.5%, respectively.

Consider `COc1cc2nc(Cc3ccc(C)cc3)[nH]c(=O)c2cc1OC`, for which the growth with SR leukemia was 100%; with RPMI-8226 leukemia, 88.2%; in the assay on OVCAR-8 ovarian it was 104%; with OVCAR-5 ovarian, 102%; in the assay on OVCAR-4 ovarian, 108%; in the assay on IGROV1 ovarian, 109%. Further, the results for the growth with OVCAR-3 ovarian, in the assay with HS 578T breast and with NCI/ADR-RES ovarian were 109%, 100% and 102%, respectively.
